# Source: PubChem BioAssay (EPA / NIEHS)
# Results filed as inconclusive are left out. Some structures have more than one record in an assay (separate samples or runs), and their calls can disagree. Active and inactive are the calls of the source. Rule for the calls, unless noted: active = hit-call score of the fitted dose curve at least 0.9, where 1 is the maximum; inactive = score below 0.9.
# Assays:
# [1] = TOX21_p53_BLA_p5_viability: Viability Assessment in the Tox21 HCT-116 p53 Agonism Beta-lactamase Assay, Phase 5 (AID 2283600; active = hit-call score of the fitted dose curve at least 0.9, where 1 is the maximum)
# How it was run: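 Cells were plated at 4000/well, rested 5 h at 37C, then given compounds in DMSO (217-fold dilution) for 16 h at 37C, 5% CO2. Following the CCF4-AM beta-lactamase read, CellTiter-Glo was added and luminescence was read after 30 min at room temperature.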
# [2] = CCTE_Shafer_MEA_acute_firing_rate_mean: CCTE's Neural Acute Assay for Mean Firing Rate, Shafer Lab (AID 2284009);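 note: analyzed for loss of signal so actives lower firing rate relative to DMSO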
# How it was run: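 Rat primary cortical neurons on 48-well MEA plates, dosed at 0.03-40 uM on DIV 13 or 15; 40 min spontaneous activity recorded at 37 C before and after compound. Spike rate per electrode averaged per well, expressed as percent change from baseline.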
# [3] = CCTE_Harrill_HTTr_Viability_MCF7: CCTE's 6-hour Cell Viability Assessment for the High-Throughput Transcriptomics (HTTr) Platform, in MCF-7 cells cultured in DMEM + 10% fetal bovine serum, Harrill Lab (AID 2284010)
# How it was run: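 Cells were dosed with chemicals in an eight-point dilution series, imaged 6 hours later for propidium iodide uptake, and the endpoint was analyzed by bidirectional fitting against DMSO as negative control.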
# [4] = CCTE_Harrill_HTTr_Apoptosis_MCF7: CCTE's 6-hour Apoptosis Assessment for the High-Throughput Transcriptomics (HTTr) Platform, in MCF-7 cells cultured in DMEM + 10% fetal bovine serum, Harrill Lab (AID 2284011)
# How it was run: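 MCF-7 cells in DMEM + 10% fetal bovine serum were exposed to chemicals for 6 hours over an eight-point dilution series. Caspase-3/7 activation was imaged by high content imaging with CellEvent Caspase 3/7 Green; bidirectional fitting used DMSO as baseline.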
# [5] = CCTE_Harrill_HTTr_CellCount_MCF7: CCTE's Cell Proliferation Assessment for the High-Throughput Transcriptomics (HTTr) Platform, Harrill Lab (AID 2284012; active = hit-call score of the fitted dose curve at least 0.9, where 1 is the maximum;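 note: count of Hoechst-stained nuclei per well by high-content imaging in MCF-7 cells; cells exposed to compound for six hours; intended direction is loss of nuclei count meaning fewer cells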)
# How it was run: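 Chemicals in eight-point dilution series are added to MCF-7 cells for six hours, nuclei are stained with Hoechst and imaged, and per-well nuclei counts are fitted in both directions relative to DMSO controls.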
# [6] = CCTE_Shafer_MEA_acute_burst_number: CCTE's Neural Acute Assay for Single-Electrode Bursts, Shafer Lab (AID 2284013)
# How it was run: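 Primary rat cortical neurons on 16-electrode MEA wells, treated on DIV 13 or 15 with compound at 0.03-40 uM. Single-electrode burst count from 40-min recordings at 37 C before and after exposure; percent change from baseline per well, DMSO negative control.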
# [7] = CCTE_Shafer_MEA_acute_burst_duration_mean: CCTE's Neural Acute Assay for Mean Burst Duration, Shafer Lab (AID 2284014);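 note: hits are decreases in mean burst duration relative to DMSO controls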
# How it was run: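 Rat primary cortical neurons on 48-well MEA, treated at DIV 13 or 15 with 0.03-40 uM in at least 3 wells. Value is percent change in mean burst duration, comparing 40 min recordings at 37 C before and during exposure.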
# [8] = CCTE_Shafer_MEA_acute_per_burst_spike_number_mean: CCTE's Neural Acute Assay for Average Number of Spikes Per Burst, Shafer Lab (AID 2284015);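 note: hits are decreases in mean spikes per burst versus baseline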
# How it was run: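 We recorded spontaneous network firing of rat cortical neurons for 40 min before and 40 min during exposure to compound at 0.03-40 uM, at 37 C. Spikes were detected adaptively at 8x rms noise, and the change in average spikes per burst was fitted against DMSO.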
# [9] = CCTE_Shafer_MEA_acute_interburst_interval_mean: CCTE's Neural Acute Assay for Mean Interburst Interval, Shafer Lab (AID 2284016);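 note: percent change of mean interburst interval versus each well's own pre-dose baseline; curves fitted for decrease in interburst interval relative to DMSO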
# How it was run: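 MEA recording of spontaneous network bursting in primary rat cortical cultures; mean interburst interval was compared before and after a 40-min compound exposure (0.03-40 uM) and expressed as percent change, relative to DMSO.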
# [10] = CCTE_Shafer_MEA_acute_burst_percentage_mean: CCTE's Neural Acute Assay for Percentage of Spikes in a Burst, Shafer Lab (AID 2284017)
# How it was run: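 Compounds were tested at 0.03-40 uM on primary rat cortical neuron networks grown over microelectrodes, with at least three wells per compound. Spontaneous firing was recorded for 40 min before and 40 min after dosing, and the change in burst percentage was computed per well.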
# [11] = CCTE_Shafer_MEA_acute_burst_percentage_std: CCTE's Neural Acute Assay for Standard Deviation of Burst Percentage, Shafer Lab (AID 2284018);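 note: fitted in the negative direction so actives lower burst percentage SD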
# How it was run: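 Rat primary cortical neurons on 48-well MEAs, DIV 13 or 15, 37 C. 40-min baseline then 40-min recording with compound (0.03-40 uM); well-level SD of per-electrode burst spike percentage, expressed as percent change from baseline.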
# [12] = CCTE_Shafer_MEA_acute_per_network_burst_spike_number_mean: CCTE's Neural Acute Assay for Average Number of Spikes in a Network Burst, Shafer Lab (AID 2284019)
# How it was run: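 Rat primary cortical neurons on 48-well MEA at DIV 13 or 15, 37 C; compounds 0.03-40 uM, at least three wells each. 40-min baseline then 40-min exposure recording; percent change in mean spikes per network burst.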
# [13] = CCTE_Shafer_MEA_acute_per_network_burst_spike_number_std: CCTE's Neural Acute Assay for Standard Deviation of Number of Spikes in a Network Burst, Shafer Lab (AID 2284020);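 note: fitted for decrease in spike-number SD versus DMSO so actives lower it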
# How it was run: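 Rat primary cortical neurons on 48-well MEA (16 electrodes/well), treated DIV 13 or 15 at 0.03-40 uM, ≥3 wells per compound. 40 min recordings at 37 C before and after dosing; value is percent change in network-burst spike-number SD, negative direction vs DMSO.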
# [14] = CCTE_Shafer_MEA_acute_per_network_burst_electrodes_number_mean: CCTE's Neural Acute Assay for Mean Number of Electrodes in a Network Burst, Shafer Lab (AID 2284021);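 note: curves fitted for decreases only so hits reduce electrodes per burst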
# How it was run: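 Rat primary cortical neurons on 16-electrode MEA wells were recorded 40 min at baseline on DIV 13 or 15, then 40 min after compound (0.03-40 uM), at 37 C. Value is percent change per well, fitted in loss direction versus DMSO.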
# [15] = CCTE_Shafer_MEA_acute_network_burst_percentage: CCTE's Neural Acute Assay for Percentage of Network Bursts, Shafer Lab (AID 2284022);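 note: curves fitted for loss so actives lower network burst percentage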
# How it was run: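 Primary rat cortical neurons on 16-electrode MEA wells, treated on DIV 13 or 15 with compound (0.03-40 uM); 40-min baseline and 40-min post-exposure recordings at 37 C. Value is percent change in spikes within network bursts versus baseline, DMSO negative control.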
# [16] = CCTE_Shafer_MEA_acute_cross_correlation_area: CCTE's Neural Acute Assay for Area of Cross Correlation, Shafer Lab (AID 2284024);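 note: area under pooled inter-electrode spike cross-correlation near zero lag as percent change from own baseline; curves fitted for loss of cross-correlation area so actives lower synchrony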
# How it was run: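 Primary rat cortical neurons on 48-well MEA plates (16 electrodes/well) were recorded 40 min at baseline on DIV 13 or 15, then 40 min with compound (0.03-40 uM) at 37 C; cross-correlation area expressed as percent change from baseline.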
# [17] = CCTE_Shafer_MEA_acute_cross_correlation_HWHM: CCTE's Neural Acute Assay for Cross Correlation at Half Width at Half Maximum, Shafer Lab (AID 2284026);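 note: percent change per well from pre-dose baseline in spike cross-correlogram half width; hits are a decrease in cross-correlogram half width relative to DMSO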
# How it was run: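 Primary rat cortical neurons on 16-electrode MEA wells; 40-min baseline on DIV 13 or 15, then 40-min recording with compound (0.03-40 uM) at 37 C. HWHM of spike cross-correlogram expressed as percent change from baseline per well, DMSO reference.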
# [18] = CCTE_Shafer_MEA_acute_synchrony_index: CCTE's Neural Acute Assay for Synchrony, Shafer Lab (AID 2284027);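 note: fitted for loss of signal so actives lower synchrony relative to DMSO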
# How it was run: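 Readout is percent change in the unitless network synchrony index (0 low, 1 high) between a 40-min baseline and a 40-min recording in compound. Cultures were primary rat cortical neurons on MEAs, treated at 0.03-40 uM on DIV 13 or 15.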
# [19] = CCTE_Shafer_MEA_dev_firing_rate_mean: CCTE's Neural Network Formation Assay for Mean Firing Rate, Shafer Lab (AID 2284031);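 note: curve fitted for loss of firing so AC50 reflects decreased mean firing rate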
# How it was run: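 Rat primary cortical neurons were seeded on multielectrode arrays and treated from plating through day 12, with redosing at each feed. Spontaneous spiking was recorded four times; mean firing rate AUC was fitted downward against DMSO.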
# [20] = CCTE_Shafer_MEA_dev_active_electrodes_number: CCTE's Neural Network Formation Assay for Number of Active Electrodes, Shafer Lab (AID 2284040; active = hit-call score of the fitted dose curve at least 0.9, where 1 is the maximum;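 note: potency for loss of active electrodes versus DMSO so lower counts are hits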)
# How it was run: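 Primary rat cortical neurons on 16-electrode MEA wells, exposed from day 0 through day 12 with compound renewed at DIV 5 and 9 feeds. Active electrodes (mean firing ≥5 spikes/min) counted at DIV 5, 7, 9, 12; trapezoidal AUC across days, loss-of-signal versus DMSO.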
# [21] = CCTE_Shafer_MEA_dev_burst_rate: CCTE's Neural Network Formation Assay for Burst Rate, Shafer Lab (AID 2284042);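 note: potency for loss of burst rate below DMSO control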
# How it was run: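 Developmental network assay measuring how 12-day exposure of rat cortical neuron cultures alters bursting on extracellular MEA recordings. Values are AUC of well-mean burst rate across four recording days, relative to DMSO vehicle.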
# [22] = CCTE_Shafer_MEA_dev_bursting_electrodes_number: CCTE's Neural Network Formation Assay for Number of Bursting Electrodes, Shafer Lab (AID 2284043; active = hit-call score of the fitted dose curve at least 0.9, where 1 is the maximum;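 note: potency is for loss of bursting electrodes relative to DMSO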)
# How it was run: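 Primary rat cortical neurons plated on 16-electrode MEA wells, exposed from day 0 with compound renewed at DIV 5 and 9. Electrodes bursting ≥1 burst per 2 min counted on days 5, 7, 9 and 12; trapezoidal AUC across days, fitted for loss versus DMSO.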
smiles,measurement,setting,value
[Cd+2].[Cl-].[Cl-],outcome,[1],inactive
same,outcome,[2],inactive
same,outcome,[3],inactive
same,outcome,[4],inactive
same,outcome,[5],inactive
same,outcome,[6],inactive
same,outcome,[7],inactive
same,outcome,[8],inactive
same,outcome,[9],inactive
same,outcome,[10],inactive
same,outcome,[11],inactive
same,outcome,[12],inactive
same,outcome,[13],inactive
same,outcome,[14],inactive
same,outcome,[15],inactive
same,outcome,[16],inactive
same,outcome,[17],inactive
same,outcome,[18],inactive
same,AC50,[19],331 nM (active)
same,AC50,[20],315 nM (active)
same,AC50,[21],461 nM (active)
same,AC50,[22],302 nM (active)
